Shown are actives, neighbours in structure and some others; about 2.3% of the full set was active somewhere.
12-LOX inh: Primary qHTS assay for inhibitors of human arachidonate 12S-lipoxygenase (ALOX12): Round 2 | AID 1671190, 2021 | hit rate 1.1% among 580,000 | purified 12hLO, xylenol orange hydroperoxide absorbance | Potency, µM (series often up to 108 µM), without a hit: at the top dose activity change, negative = inhibition, most hits filed as inhibitors; also: % is scaled to controls: 0 for no effect and ±100 for the full control effect
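Purified human 12hLO at 150 nM in 25 mM Hepes, 0.01% Triton X-100, pH 7.0, preincubated 15 min at room temperature with compound. Reaction started with 40 uM arachidonic acid, 30 min at room temperature. Hydroperoxide measured by Fe-xylenol orange, 573/405 nm absorbance ratio.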
GLS inh: qHTS for Inhibitors of Glutaminase (GLS) | Glutaminase kidney isoform, mitochondrial (Homo sapiens), O94925 | GLS enzymatic activity, qHTS titration | Potency, µM (top dose mostly 45.5 µM), inactives show top-dose activity change, negative = inhibition, actives largely listed as inhibitors | hit rate 0.21% among 410,000 | AID 624170, 2012; also: % is scaled to controls: 0 for no effect and ±100 for the full control effect
Target sequence (O94925 whole entry, looked up, canonical isoform): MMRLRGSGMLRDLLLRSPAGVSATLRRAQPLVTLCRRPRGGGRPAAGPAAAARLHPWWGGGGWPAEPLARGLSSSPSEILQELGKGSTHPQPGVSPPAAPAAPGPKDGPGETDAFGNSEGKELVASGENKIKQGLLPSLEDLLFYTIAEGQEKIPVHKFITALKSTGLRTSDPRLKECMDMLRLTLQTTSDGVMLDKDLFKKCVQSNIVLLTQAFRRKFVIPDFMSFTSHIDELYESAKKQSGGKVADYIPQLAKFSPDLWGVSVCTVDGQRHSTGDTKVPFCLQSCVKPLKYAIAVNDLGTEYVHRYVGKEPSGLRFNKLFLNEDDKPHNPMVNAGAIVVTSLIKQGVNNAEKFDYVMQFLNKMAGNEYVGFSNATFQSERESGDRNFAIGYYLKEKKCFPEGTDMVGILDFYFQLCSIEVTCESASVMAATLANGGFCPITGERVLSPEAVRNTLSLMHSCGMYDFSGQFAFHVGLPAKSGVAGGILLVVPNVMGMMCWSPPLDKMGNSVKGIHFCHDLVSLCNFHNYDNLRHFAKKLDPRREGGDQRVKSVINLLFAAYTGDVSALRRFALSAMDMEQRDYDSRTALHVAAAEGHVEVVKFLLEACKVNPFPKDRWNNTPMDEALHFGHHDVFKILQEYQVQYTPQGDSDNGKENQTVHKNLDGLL
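hKGA; 45 mM KH2PO4 pH 8.2 + 0.02% Tween-20; cpd via pin tool; 1 mM Gln soln; GluOx/HRP/Amplex Red; RT 30 min; fluor. t0 & final.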
GLP-1R inv ag: qHTS of GLP-1 Receptor Inverse Agonists (Inhibition Mode); Glucagon-like peptide 1 receptor (Homo sapiens), P43220; HEK293 GLP-1R CRE-luciferase, luminescence, 24 h; GLP-1R form is constitutively active; Potency, µM (doses to about 38.3 µM), without a hit: at the top dose activity change, negative = inhibition, usual class: inhibitors; hit rate 1.6% among 410,000; AID 624417, 2012; also: % is scaled to controls: 0 for no effect and ±100 for the full control effect; nearly all actives have a fitted effect of over 55% in size
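Seeding at 200 cells/uL, 12 h culture, 24 hr compound treatment, then luciferase reagent and a luminescence read; cells are HEK293 stably expressing a constitutively active GLP-1R plus cAMP-responsive luciferase.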
GRP78 ERSR act: qHTS for Inducers of the Endoplasmic Reticulum Stress Response (ERSR) in Human Glioma: qHTS; Potency, µM, inactives show at the highest dose activation, hits mostly activators; hit rate 0.02% among 420,000; AID 602332, 2012; U87-MG GRP78 promoter luciferase reporter, 16 h; also: series mostly up to about 76 µM; % of control where 0% means no effect; nearly all actives have a fitted effect of over 35% in size
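Stably transfected U87-MG glioma cells carrying a GRP78-based luciferase sensor; 16 h compound incubation. Luminescence end-point read 10 min after Bright-Glo addition at room temperature.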
GLP1R ag: qHTS of GLP-1 Receptor Agonists. Glucagon-like peptide 1 receptor (Homo sapiens), P43220. HEK293 GLP-1R CRE-luciferase, luminescence, 4-6 h; cells express a hypersensitive GLP-1R form. Potency, µM (titrated, usually from 45.6 µM), inactives show at the highest dose activation, hits mostly activators. hit rate 0.007% among 380,000. AID 624172, 2012; also: % of control where 0% means no effect
PTHR1 agonist: qHTS for PTHR1 Agonists: Primary Screen; Parathyroid hormone/parathyroid hormone-related peptide receptor (Homo sapiens), Q03431; HEK293 GP2 PTHR1 cells, GloSensor cAMP luminescence, 1 h; Potency, µM (highest dose often 115 µM), for the others: at the highest dose activation, most hits filed as activators; hit rate 0.075% among 410,000; AID 743266, 2014; also: nearly all actives have a fitted effect of over 55% in size
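HEK-293-derived GP2 cells expressing PTHR1 and a GloSensor cAMP reporter, 3,000/well, plated overnight, given luciferin plus IBMX (each 0.5 mM as added) for 1 h at 37 °C, then compound for 1 h at 37 °C. Luminescence was read after 15 min at room temperature.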
* marks the source's active call; other numbers are inactive results; i = inactive; ? = inconclusive; . = no result shown; [ ] = remark or other dose. Calls follow the shape of the dose curve; as a rule, active = well fitted curve in the direction sought with a large enough effect; inconclusive = small, poorly fitted or top-dose-only effect, or another doubt; inactive = no such curve, though single readings can be large; an effect the other way counts as inactive or inconclusive. Potency is read from the fitted curve at half-maximal effect.

SMILES	12-LOX inh	GLS inh	GLP-1R inv ag	GRP78 ERSR act	GLP1R ag	PTHR1 agonist
O=C(Nc1cccc(Cl)c1)Nc1csc([N+](=O)[O-])c1	?	0.0%	6.31µM*	4.1%	-1.7%	-35.6%
CSc1ccc(CN2CCC(Cc3ccccc3)CC2)cc1	1.58µM*	-5.7%	?	-2.4%	1.3%	i
O=C(N/N=C/c1c(O)ccc2ccccc12)C(=O)N1CCCC1	1.9%	-8.2%	?	-5.3%	3.6%	-1.3%
CCN(CC)C(=O)c1cc2sc3ccccc3c2s1	15.8µM*	10.8%	?	6.2%	23.3%	-18.8%[57.5 µM]
CC(C)(C)[C@@H]1COC(=O)[C@@H](Cc2ccc(F)cc2)CC/C=C\C[C@@H](CC(=O)N(CCO)Cc2ccccc2)C(=O)N1	8.7%	2.3%	10µM*	-1.5%	-4.8%	-2.6%
N#CC(c1ccccc1)C(CC(=NO)c1ccccc1)c1ccccc1 (stereo unspecified)	?	3.8%	8.91µM*	-0.9%	-5.6%	-31.7%
Cc1ccc(-n2cnc3scc(-c4cccs4)c3c2=O)cc1	8.7%	4.0%	10µM*	4.1%	0.8%	i
COc1ccc(NC(=O)Cn2ccn(-c3ccc(OC)cc3)c2=O)cc1	5.3%	.	.	.	.	.
O=C(Nc1cccc(S(=O)(=O)N2CCOCC2)c1)c1ccc(OCc2cn3ccccc3n2)cc1	34.4%	.	.	.	.	.
COCc1cc(C)n(CC(=O)Nc2cc(Cl)ccc2Cl)c(=O)c1C#N	-18.5%	.	.	.	.	.
Cc1cccc(OCc2nnc(SCC(=O)Nc3ccc(C)cc3C)o2)c1	35.5µM*	1.2%	-18.5%	-2.7%	-0.2%	-2.5%
CCN(CC)CCNS(=O)(=O)c1ccc(OC)c(Br)c1	3.55µM*	11.4%	?	1.7%	-6.9%	-2.4%[57.5 µM]
Cc1ccc(N2C(=O)CC(Sc3ncccc3C(=O)O)C2=O)cc1 (stereo unspecified)	-0.2%	0.0%	0.6%	-3.2%	4.9%	i
Cc1nnsc1-c1nc2ccccc2n1C(CCc1ccccc1)c1nc2ccccc2[nH]1 (stereo unspecified)	-21.7%	.	11.2µM*	.	.	-59.9%
O=C(CSc1ccc(Cl)cc1)N/N=C/c1ccc([N+](=O)[O-])o1	39.8µM*	-4.6%	30.3%	-0.5%	14.2%	-16.5%
CN(C)CCNc1ccc(CO)c2oc3ccc(O)cc3c(=O)c12	?	8.2%	10µM*	15.1%	-30.1%	-19.2%
COc1ccc(NC(=O)c2cnc(SC)nc2C(F)(F)F)cc1OC	-16.6%	.	.	.	.	.
CCN(CC#CCC(O)(c1ccccc1)C1CCCC1)C(C)C (stereo unspecified)	0.0%	-1.2%	11.2µM*	-3.6%	-7.3%	22.4%[57.5 µM]
Cc1ccc(C)c(OCc2cc(C(=O)NC3CCN(Cc4ccccc4)CC3)no2)c1	?	0.4%	2.24µM*	-2.0%	-1.2%	-35.2%
O=C(C1CCCN(Cc2ccccc2Cl)C1)N1CCCCC1 (stereo unspecified)	?	0.8%	-4.6%	-4.1%	1.3%	i
CC(C)CCNC(=O)c1onc(CSc2ccc(Cl)cc2)c1C(=O)NCCC(C)C	?	-3.0%	10µM*	-1.9%	4.5%	i
COc1cc(N=c2ssnc2Cl)cc(OC)c1	?	-21.9%	?	-10.6%	-12.1%	i
Cc1nccc(C(=O)NCC(O)c2ccccc2C(F)(F)F)n1 (stereo unspecified)	-4.2%	.	.	.	.	.
O=C(Nc1ncc2c(n1)-c1ccccc1CC2)c1ccc(Cl)cc1	-8.7%	0.6%	?	-0.8%	-2.9%	-6.0%[57.5 µM]
O=C(CSc1ccc2c(c1)OCCCO2)NCc1ccc2c(c1)OCO2	3.5%	.	.	.	.	.
SMILES	12-LOX inh	GLS inh	GLP-1R inv ag	GRP78 ERSR act	GLP1R ag	PTHR1 agonist
CCc1sc(C(=O)OCc2ccccc2C#N)cc1C	14.4%	.	.	.	.	.
O=C1c2ccccc2C(c2ccc(NC(=O)C(c3ccccc3)c3ccccc3)cc2)(c2ccc(NC(=O)C(c3ccccc3)c3ccccc3)cc2)c2ccccc21	0.1%	.	.	.	.	.
O=S(=O)(NCC1CCCO1)c1cc(Cl)ccc1Cl (stereo unspecified)	8.0%[57.4 µM]	0.8%	7.3%	-3.8%	-0.7%	-22.8%[57.5 µM]
COc1cc(S(=O)(=O)Nc2ccc(C(C)=O)cc2)ccc1NC(C)=O	-42.0%	.	.	.	.	.
CCCCNC(=O)N1CCC(C(=O)O)CC1	-0.8%	.	.	.	.	.
Cc1cc(C)cc(N(C(=O)c2nsc(Cl)c2Cl)C(C(=O)NC2CCCC2)c2ccc(O)cc2)c1 (stereo unspecified)	-12.1%	1.6%	3.98µM*	-7.0%	-13.7%	-1.4%
O=C(NCCC1=CCCCC1)C1CCN(C(=O)c2ncn3c2COC(c2ccccc2)C3)CC1 (stereo unspecified)	52.7%	.	.	.	.	.
Cc1noc(C)c1-c1ccc(C(=O)Nc2ccc(C(C)C)cc2)c2occc12	-2.3%	6.0%	4.47µM*	-0.6%	0.1%	-41.0%
Oc1c(C(c2ccccc2Cl)N2CCCC2)ccc2cccnc12 (stereo unspecified)	?	8.7%	3.55µM*	-0.6%	-3.5%	-16.0%
COc1ccc2nc(NC(=S)N(C)C)sc2c1	7.94µM*	15.8%	?	-9.2%	-0.9%	-27.8%
CCOC(=O)C1(CCOc2ccccc2)CCN(Cc2cccc(F)c2)CC1	-20.4%	4.5%	?	-4.2%	-6.0%	-66.4%
COc1ccc(CCC(=O)N(CC#N)C2CC2)cc1	13.9%	.	.	.	.	.
S=C(NC1CCCCCC1)NC1CCCC1	-27.2%	-2.7%	?	-1.1%	10.9%	-13.6%
CCOC(=O)c1ccc(NC(=O)CSc2nc3c(-c4ccccc4)c[nH]c3c(=O)n2CC)cc1	-9.6%	.	.	.	.	.
CC(C)NC(=O)c1onc(CSc2ccc(F)c(F)c2)c1C(=O)O	31.6µM*	-4.7%	-29.0%	2.6%	8.6%	-6.8%
COc1ccccc1-c1noc2nc(Nc3cccc(Cl)c3)ccc12	28.2µM*	.	.	.	.	.
Cn1c(=N)n(CC(=O)c2ccc(Br)s2)c2ccccc21	10.1%	10.9%	?	-12.6%	11.8%	-24.0%
